Results filed as inconclusive are left out. Where a call stands in place of a potency, no number is given. Activity calls are given as the source filed them. Calls follow the shape of the dose curve; as a rule, active = well fitted curve in the direction sought with a large enough effect; inconclusive = small, poorly fitted or top-dose-only effect, or another doubt; inactive = no such curve, though single readings can be large; an effect the other way counts as inactive or inconclusive.
test: Quantitative high throughput screen for delayed death inhibitors of the malarial parasite plastid, 96 hour incubation (AID 488745); conditions: Plasmodium falciparum growth; series mostly up to 28.7 µM; also: nearly all actives have a fitted effect of over 70% in size
In short: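 Two-generation (96 h) exposure of luciferase-reporter P. falciparum in erythrocytes, 2% hematocrit, 0.1% parasitemia final, 37 C, 5% CO2, RPMI 1640 with 0.5% Albumax. Growth inhibition scored by reduced luminescence.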
Potency is read from the fitted curve at half-maximal effect.

| SMILES | Potency |
| --- | --- |
| CCN(CCCl)Cc1ccccc1Br | inactive |
| C=CCN1C[C@@H](C)N([C@H](c2ccc(C(=O)N(CC)CC)cc2)c2cccc(OC)c2)C[C@@H]1C | 4.65 µM (active) |
| CC(N)c1cccc(Cl)c1Cl (stereo not given) | inactive |
| C=CCN1CC[C@]23c4c5ccc(O)c4O[C@@H]2/C(=N/N=C2\CC[C@@]4(O)C6Cc7ccc(O)c8c7[C@@]4(CCN6CC=C)[C@@H]2O8)CC[C@@]3(O)C1C5 | 2.94 µM (active) |
| NC(Cc1cc(O)c(O)cc1O)C(=O)O (stereo not given) | inactive |
| NC(=O)CI | inactive |
| CC(C)(C)c1cc(C=C(C#N)C#N)cc(C(C)(C)C)c1O | 1.85 µM (active) |
| CCCCCCCCCCCCCC(=O)O[C@@H]1[C@@H](C)[C@@]2(O)[C@@H](C=C(CO)C[C@@]3(O)C(=O)C(C)=C[C@@H]23)C2C(C)(C)[C@@]21OC(C)=O (stereo not given in full) | 11.7 µM (active) |
| CCCCCCC(C)(C)c1ccc([C@@H]2C[C@H](O)CC[C@H]2CCCO)c(O)c1 | 4.65 µM (active) |

test: Quantitative high throughput screen for delayed death inhibitors of the malarial parasite plastid, 48 hour incubation (AID 488752); conditions: Plasmodium falciparum growth; series mostly up to 28.7 µM; also: nearly all actives have a fitted effect of over 65% in size
In short: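 Cultures: infected erythrocytes at final 2% hematocrit and 0.1% parasitemia in Albumax-supplemented RPMI. Parasites express integrated firefly luciferase. Incubation with compound lasts 48 h before luminescent detection of remaining reporter activity.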

| SMILES | Potency |
| --- | --- |
| CCN(CCCl)Cc1ccccc1Br | inactive |
| C=CCN1C[C@@H](C)N([C@H](c2ccc(C(=O)N(CC)CC)cc2)c2cccc(OC)c2)C[C@@H]1C | 5.22 µM (active) |
| CC(=O)c1c(O)c(C)c(O)c(Cc2c(O)c3c(c(C(=O)/C=C/c4ccccc4)c2O)OC(C)(C)C=C3)c1O | 14.7 µM (active) |
| CC(N)c1cccc(Cl)c1Cl (stereo not given) | inactive |
| CCCn1c(=O)c2[nH]c(C3CCCC3)nc2n(CCCOC(=O)c2ccc(S(=O)(=O)F)cc2)c1=O | inactive |
| C=CCN1CC[C@]23c4c5ccc(O)c4O[C@@H]2/C(=N/N=C2\CC[C@@]4(O)C6Cc7ccc(O)c8c7[C@@]4(CCN6CC=C)[C@@H]2O8)CC[C@@]3(O)C1C5 | 3.29 µM (active) |
| NC(N)=Nc1ccc2[nH]c3c(c2c1)C[C@@]1(O)[C@H]2Cc4ccc(O)c5c4[C@@]1(CCN2CC1CC1)[C@H]3O5 | inactive |
| NC(Cc1cc(O)c(O)cc1O)C(=O)O (stereo not given) | inactive |
| NC(=O)CI | inactive |
| CC(C)(C)c1cc(C=C(C#N)C#N)cc(C(C)(C)C)c1O | 1.47 µM (active) |
| CCCCCCC(C)(C)c1ccc([C@@H]2C[C@H](O)CC[C@H]2CCCO)c(O)c1 | 11.7 µM (active) |
